{
  "source": "PubChem BioAssay",
  "note": "Unmarked numbers belong to inactive results. Unless noted, the rule behind the calls is not given here.",
  "data": [
    {"biological_target": "Homeobox protein Hox-A13 (Mus musculus) (UniProt Q62424)", "sequence (Q62424 whole entry, looked up)": "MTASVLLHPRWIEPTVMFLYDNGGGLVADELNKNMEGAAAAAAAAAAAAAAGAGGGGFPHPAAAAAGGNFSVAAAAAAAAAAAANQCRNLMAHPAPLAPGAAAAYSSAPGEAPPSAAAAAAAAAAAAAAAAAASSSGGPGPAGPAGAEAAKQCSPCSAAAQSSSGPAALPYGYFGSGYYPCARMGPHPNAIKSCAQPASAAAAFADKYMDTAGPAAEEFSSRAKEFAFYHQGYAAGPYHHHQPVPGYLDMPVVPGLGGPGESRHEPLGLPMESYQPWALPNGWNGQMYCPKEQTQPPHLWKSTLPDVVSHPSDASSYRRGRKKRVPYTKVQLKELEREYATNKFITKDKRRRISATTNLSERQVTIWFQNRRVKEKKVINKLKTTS", "assay": "inhibitors of HoxA13-DNA binding, primary screen, biochemical, fluorescence polarization, labeled oligonucleotide (AID 1185)", "details": "15 min, higher = more signal, called active from +8 up or from −8 down", "values": [
      {"smiles": "C=CCOC(=O)[C@@H]1[C@H]2C(=O)O[C@H](c3ccccc3)[C@H](c3ccccc3)N2[C@H](c2ccc(OCCOC(=O)[C@@H]3C[C@@H]4C(=O)N[C@@H](CCCC[N+](C)(C)C)C(=O)N4[C@@H]3c3ccc(O)cc3)cc2)[C@@]12C(=O)Nc1ccc(I)cc12", "z-score": 6.56},
      {"smiles": "COc1ccc(CCNC(=O)[C@@]2(c3ccc([N+](=O)[O-])cc3)CC(=O)N(C3CCCCC3)[C@@H]2c2ccc(CO)cc2)cc1", "z-score": -4.2},
      {"smiles": "CN(C)C(=O)[C@]1(Cc2ccccc2CN=[N+]=[N-])N=C(c2ccc(OCCCO)cc2)O[C@@H]1c1ccccc1", "z-score": -6.11},
      {"smiles": "Cc1ccc(C(C)CC(O)C2C=CC3C(=O)N(c4ccccc4)C(=O)C3N2Nc2ccccc2)o1", "note": "(centres undefined)", "z-score": -1.12},
      {"smiles": "O=C(c1ccccc1)N1C(=O)[C@]2(Cc3ccccc31)N=C(c1ccc(OCCCO)cc1)O[C@@H]2c1ccccc1", "z-score": -5.04},
      {"smiles": "CS(=O)(=O)CCOC(=O)C1=CC(CCCO)=CC(c2ccc(CN3CCCC3)cc2)N(Cc2sc3ccccc3c2Cl)C=C1C(=O)OCCS(C)(=O)=O", "note": "(centres undefined)", "z-score": 1.07},
      {"smiles": "Cc1ccc(F)cc1S(=O)(=O)N[C@@H]1CCN(Cc2ccc(Br)cc2)C1", "z-score": -5.43},
      {"smiles": "CO[C@H]1O[C@H](CO)[C@@H](OC(=O)Nc2ccccc2)[C@H](OC(=O)c2cc3ccccc3[nH]2)[C@H]1OC(=O)c1cc2ccccc2[nH]1", "z-score": -4.4},
      {"smiles": "CCCCC(CC)C(O)C1C=CC2C(=O)N(C)C(=O)C2N1Nc1ccccc1", "note": "(centres undefined)", "z-score": -4.08},
      {"smiles": "CCC#CCN(Cc1ccccc1Br)[C@H](/C=C/C1CC1)[C@@H](O)Cc1ccccc1", "z-score": -0.634},
      {"smiles": "O=C1N(Cc2ccccc2)c2ccccc2C[C@]12N=C(c1ccc(OCCCO)cc1)O[C@@H]2c1ccccc1", "z-score": -3.59},
      {"smiles": "Cn1cccc1C(O)C1C=CC2C(=O)N(c3ccccc3)C(=O)C2N1Nc1ccccc1", "note": "(centres undefined)", "z-score": -4.04},
      {"smiles": "C=CCC(OC(C)=O)[C@@H]1[C@@H](N(Cc2ccc(-c3cccc(C(F)(F)F)c3)o2)C(=O)c2ccc(-c3ccccc3)cc2)c2cc(OCCCO)ccc2N1C(=O)Cc1ccc2ccccc2c1", "note": "(some centres undefined)", "z-score": -1.1},
      {"smiles": "CCOC(=O)C1=C[C@@H](c2ccccc2)N(S(=O)(=O)c2ccc(C)cc2)[C@H]1c1ccc(OC)cc1", "z-score": 0.842}
    ]},
    {"test_system": "not listed separately", "assay": "inhibitors of hydroxyurea-induced Chk1 phosphorylation, primary screen, imaging, HeLa, phospho-Chk1 antibody, percent positive cells (AID 1186)", "details": "hydroxyurea-induced phospho-Chk1 immunofluorescence imaging, higher = more signal", "values": [
      {"smiles": "COC(=O)[C@@H]1N=C(c2ccc(OCCCO)cc2)O[C@@H]1c1ccccc1", "z-score": -0.4},
      {"smiles": "COCCOC(=O)N1C(=O)[C@@]2(c3ccccc31)[C@H](c1ccc(O)cc1)N1[C@H](c3ccccc3)[C@H](c3ccccc3)OC(=O)[C@H]1[C@@H]2C(=O)N1CCN(c2ncccn2)CC1", "z-score": 0.0666},
      {"smiles": "CC(C)[Si]1(C(C)C)OCc2cc(-c3ccc(-c4ccc(Cl)c(Cl)c4)o3)nc(-c3ccccc3)c21", "z-score": -0.611},
      {"smiles": "[N-]=[N+]=Nc1ccccc1[C@H]1OC(c2ccc(OCCCO)cc2)=N[C@@]1(Cc1ccccc1)C(=O)NCCN1CCOCC1", "z-score": -0.116},
      {"smiles": "CC(C)[Si]1(C(C)C)OCc2cc(C3CC3)nc(-c3ccc(Oc4ccccc4)cc3)c21", "z-score": -0.48},
      {"smiles": "[N-]=[N+]=Nc1ccccc1[C@@H]1OC(c2ccc(OCCCO)cc2)=N[C@]1(Cc1ccccc1)C(=O)O", "z-score": -0.178},
      {"smiles": "CO[C@H]1O[C@H](CO)[C@@H](OC(=O)Nc2ccc(Br)cc2)[C@@H]2OC(=O)[C@@H](Cc3ccccc3)C/C=C/C[C@H](Cc3ccccc3)C(=O)O[C@@H]12", "z-score": -0.324},
      {"smiles": "CS(=O)(=O)CCOC(=O)C1=CC(c2ccc(CO)cc2)=CC(C2CC2)N(Cc2sc3ccccc3c2Cl)C=C1C(=O)OCCS(C)(=O)=O", "note": "(centres undefined)", "z-score": -0.27},
      {"smiles": "COC(=O)[C@@]1(Cc2ccccc2)[C@H]2c3cc(C(=O)N(C)C)n(Cc4ccc(C)o4)c3C[C@H]2CN1C(=O)c1ccccc1", "z-score": 1.19},
      {"smiles": "CCCC[C@@H](O)C1=C(COC)C[C@H]2C(=O)N(Cc3ccccc3)C(=O)[C@H]2[C@H]1CO", "z-score": -0.187},
      {"smiles": "NC(=O)[C@H]1[C@@H]2C(=O)O[C@@H](c3ccccc3)[C@@H](c3ccccc3)N2[C@@H](c2ccc(OCCO)cc2)[C@]12C(=O)Nc1ccc(C#CCCO)cc12", "z-score": -0.317},
      {"smiles": "CCCCC[C@H]1OC[C@@]23C=C(Br)[C@@H](CC12)[C@@]1(CO1)C3=O", "note": "(some centres undefined)", "z-score": -0.556},
      {"smiles": "C=C(C(=O)CC[C@H](OC(=O)c1ccccc1-c1ccccc1C(=O)O)c1cccc(OCCO)c1)C(C)C", "z-score": 0.442},
      {"smiles": "C=CCNC(=O)[C@@H]1[C@H]2C(=O)O[C@H](c3ccccc3)[C@H](c3ccccc3)N2[C@H](c2ccc(OCCO)cc2)[C@@]12C(=O)N(C(=O)OCCOC)c1ccc(C#Cc3ccc(OC)cc3)cc12", "z-score": 0.0644},
      {"smiles": "NCCCCCCNC(=O)[C@@H]1C[C@@H]2C(=O)N[C@@H](CCCCN)C(=O)N2[C@@H]1c1ccc(O)cc1", "z-score": -0.546},
      {"smiles": "COc1cc2c(cc1O)C=[N+](Cc1sc3ccccc3c1Cl)CC2", "z-score": 0.399},
      {"smiles": "CC(C)N1C(=O)c2ccccc2[C@@H](C(=O)NCCN2CCOCC2)[C@@H]1c1ccc(CO)cc1", "z-score": -0.0809},
      {"smiles": "COCCOC(=O)N1C(=O)[C@@]2(c3cc(C#CCCO)ccc31)[C@H](c1ccc(OCCO)cc1)N1[C@H](c3ccccc3)[C@H](c3ccccc3)OC(=O)[C@H]1[C@@H]2C(=O)Nc1nc2ccccc2s1", "z-score": -0.0639},
      {"smiles": "CCCCN1CC=CC23O[C@@H]4/C=C\\CCCOC(=O)C4[C@H]2C(=O)N(CCO)[C@@H]3C1=O", "note": "(some centres undefined)", "z-score": -0.302},
      {"smiles": "Oc1ccc2cc[n+](Cc3cc4c(cc3Br)OCO4)cc2c1", "z-score": 0.12},
      {"smiles": "CCOC(=O)C[C@H]1[C@H](OC(=O)c2ccc(C(=O)c3ccccc3)cc2)[C@@H](NC(=O)CC(C)C)c2cc(OCCCO)ccc2N1C(=O)c1ccccc1", "z-score": 0.309},
      {"smiles": "C=CCOC(=O)[C@@H]1[C@H]2C(=O)O[C@H](c3ccccc3)[C@H](c3ccccc3)N2[C@H](c2ccc(OCCOC(=O)[C@@H]3C[C@@H]4C(=O)N[C@@H](CCCC[N+](C)(C)C)C(=O)N4[C@@H]3c3ccc(O)cc3)cc2)[C@@]12C(=O)Nc1ccc(I)cc12", "z-score": 0.355},
      {"smiles": "COc1ccc(CCNC(=O)[C@@]2(c3ccc([N+](=O)[O-])cc3)CC(=O)N(C3CCCCC3)[C@@H]2c2ccc(CO)cc2)cc1", "z-score": -0.192},
      {"smiles": "CN(C)C(=O)[C@]1(Cc2ccccc2CN=[N+]=[N-])N=C(c2ccc(OCCCO)cc2)O[C@@H]1c1ccccc1", "z-score": -0.52},
      {"smiles": "Cc1ccc(C(C)CC(O)C2C=CC3C(=O)N(c4ccccc4)C(=O)C3N2Nc2ccccc2)o1", "note": "(centres undefined)", "z-score": -0.179},
      {"smiles": "O=C(c1ccccc1)N1C(=O)[C@]2(Cc3ccccc31)N=C(c1ccc(OCCCO)cc1)O[C@@H]2c1ccccc1", "z-score": 0.546},
      {"smiles": "CS(=O)(=O)CCOC(=O)C1=CC(CCCO)=CC(c2ccc(CN3CCCC3)cc2)N(Cc2sc3ccccc3c2Cl)C=C1C(=O)OCCS(C)(=O)=O", "note": "(centres undefined)", "z-score": 0.316},
      {"smiles": "Cc1ccc(F)cc1S(=O)(=O)N[C@@H]1CCN(Cc2ccc(Br)cc2)C1", "z-score": 0.0663},
      {"smiles": "CO[C@H]1O[C@H](CO)[C@@H](OC(=O)Nc2ccccc2)[C@H](OC(=O)c2cc3ccccc3[nH]2)[C@H]1OC(=O)c1cc2ccccc2[nH]1", "z-score": -0.389},
      {"smiles": "CCCCC(CC)C(O)C1C=CC2C(=O)N(C)C(=O)C2N1Nc1ccccc1", "note": "(centres undefined)", "z-score": 0.168},
      {"smiles": "CCC#CCN(Cc1ccccc1Br)[C@H](/C=C/C1CC1)[C@@H](O)Cc1ccccc1", "z-score": -0.887},
      {"smiles": "O=C1N(Cc2ccccc2)c2ccccc2C[C@]12N=C(c1ccc(OCCCO)cc1)O[C@@H]2c1ccccc1", "z-score": -0.0747},
      {"smiles": "Cn1cccc1C(O)C1C=CC2C(=O)N(c3ccccc3)C(=O)C2N1Nc1ccccc1", "note": "(centres undefined)", "z-score": 0.121},
      {"smiles": "C=CCC(OC(C)=O)[C@@H]1[C@@H](N(Cc2ccc(-c3cccc(C(F)(F)F)c3)o2)C(=O)c2ccc(-c3ccccc3)cc2)c2cc(OCCCO)ccc2N1C(=O)Cc1ccc2ccccc2c1", "note": "(some centres undefined)", "z-score": 0.345},
      {"smiles": "CCOC(=O)C1=C[C@@H](c2ccccc2)N(S(=O)(=O)c2ccc(C)cc2)[C@H]1c1ccc(OC)cc1", "z-score": -0.0622}
    ]}
  ]
}
